# In PubChem BioAssay (Tox21):
# Several values for one entry are separate records, joined by “and”; a condition that tells them apart may be missing. Equal entries are not always repeated. Inconclusive results are not listed. Entries that show only a call come without a potency. Activity calls are given as the source filed them. Unless noted, calls follow the shape of the dose curve; as a rule, active = well fitted curve in the direction sought with a large enough effect in the repeat runs; inconclusive = weak or mixed curves; inactive = no such curve, though single readings can be large; an effect the other way counts as inactive or inconclusive.
# Legend:
# [1] = qHTS assay to identify small molecule agonists of the peroxisome proliferator-activated receptor delta (PPARd) signaling pathway - cell viability counter screen (AID 743211); also: nearly all actives have a fitted effect of over 55% in size; also: potency is read from the fitted curve at half-maximal effect
# How it was run: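 Counter screen for cytotoxicity run in parallel with the PPARd reporter screen. Beta-lactamase reporter HEK293H cells exposed to compounds 17 h; ATP-based CellTiter-Glo luminescence quantified viability.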
# [2] = qHTS assay to identify small molecule agonists of the farnesoid-X-receptor (FXR) signaling pathway - cell viability counter screen (AID 743218); also: nearly all actives have a fitted effect of over 45% in size; also: potency is read from the fitted curve at half-maximal effect
# How it was run: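 Readout: CellTiter-Glo luminescence, 30 min RT, multiplexed after the FXR-bla FRET reading. HEK 293T FXR-UAS-bla cells received compound 5 h post-plating and were incubated 16 h at 37 C.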
# [3] = qHTS assay to identify small molecule antagonists of the farnesoid-X-receptor (FXR) signaling pathway - cell viability counter screen (AID 743221; active = well fitted cell-killing curve with a large enough effect in the repeat runs, not every such curve was filed as active; also: nearly all actives have a fitted effect of over 50% in size; also: potency is read from the fitted curve at half-maximal effect)
# How it was run: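 Multiplexed counter screen: viability of FXR-bla HEK 293T cells under agonist stimulation by chenodeoxycholic acid (50 uM, final) and test compound for 16 h at 37 C, measured by CellTiter-Glo luminescence in the reporter wells.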
# [4] = biological target: Vitamin D3 receptor (Homo sapiens) (UniProt P11473); experiment: qHTS assay to identify small molecule agonists of the vitamin D receptor (VDR) signaling pathway (AID 743222; calls by dose curve)
# Vitamin D3 receptor (Homo sapiens), sequence (P11473 whole entry, looked up): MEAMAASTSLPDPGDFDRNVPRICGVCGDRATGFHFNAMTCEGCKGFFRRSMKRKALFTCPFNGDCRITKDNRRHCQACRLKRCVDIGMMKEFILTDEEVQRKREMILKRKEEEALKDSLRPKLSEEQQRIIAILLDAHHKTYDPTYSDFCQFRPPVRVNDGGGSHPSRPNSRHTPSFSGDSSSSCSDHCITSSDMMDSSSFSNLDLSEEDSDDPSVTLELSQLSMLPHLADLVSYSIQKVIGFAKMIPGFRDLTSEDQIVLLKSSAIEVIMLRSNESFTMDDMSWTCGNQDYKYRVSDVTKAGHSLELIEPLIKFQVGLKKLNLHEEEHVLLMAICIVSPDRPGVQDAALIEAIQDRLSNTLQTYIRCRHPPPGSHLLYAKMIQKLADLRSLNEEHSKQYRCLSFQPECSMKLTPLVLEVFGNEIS
# How it was run: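 Following 4 h attachment at 37C, VDR-bla cells (2,000 per well) received DMSO-dissolved compounds or controls. After 16 h incubation, LiveBLAzer B/G FRET substrate was added and fluorescence read 2 h later at room temperature.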
# [5] = biological target: Peroxisome proliferator-activated receptor delta (Homo sapiens) (UniProt Q03181); experiment: qHTS assay to identify small molecule antagonists of the peroxisome proliferator-activated receptor delta (PPARd) signaling pathway (AID 743215; active = well fitted inhibition curve with a large enough effect in the signal ratio in the repeat runs, not every such curve was filed as active; the % refers to the signal ratio;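 also: cells stimulated with agonist L165041 at 300 nM final during compound exposure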; also: potency is read from the fitted curve at half-maximal effect)
# Peroxisome proliferator-activated receptor delta (Homo sapiens), sequence (Q03181 whole entry, looked up): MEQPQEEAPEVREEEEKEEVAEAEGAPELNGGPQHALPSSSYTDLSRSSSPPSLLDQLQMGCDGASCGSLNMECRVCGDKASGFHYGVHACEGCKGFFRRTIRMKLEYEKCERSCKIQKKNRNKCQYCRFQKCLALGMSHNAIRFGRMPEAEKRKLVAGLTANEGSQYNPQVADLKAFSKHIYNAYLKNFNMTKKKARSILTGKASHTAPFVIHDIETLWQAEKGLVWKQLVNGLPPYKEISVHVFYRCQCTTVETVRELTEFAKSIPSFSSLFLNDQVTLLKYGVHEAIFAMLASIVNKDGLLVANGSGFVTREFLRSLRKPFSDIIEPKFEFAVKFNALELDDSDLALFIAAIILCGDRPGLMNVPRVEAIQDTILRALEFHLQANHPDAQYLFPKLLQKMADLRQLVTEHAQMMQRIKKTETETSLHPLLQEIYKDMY
# How it was run: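 Fluorescence from cleaved LiveBLAzer B/G FRET substrate (2 h, room temperature) reports PPARd-driven beta-lactamase in HEK293H UAS-bla cells. Cells had been treated 17 h at 37 C with compound plus 300 nM final L165041.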
# [6] = biological target: Bile acid receptor (Homo sapiens) (UniProt Q96RI1); experiment: qHTS assay to identify small molecule antagonists of the farnesoid-X-receptor (FXR) signaling pathway (AID 743217; active = well fitted inhibition curve with a large enough effect in the signal ratio in the repeat runs, not every such curve was filed as active; the % refers to the signal ratio)
# Bile acid receptor (Homo sapiens), sequence (Q96RI1 whole entry, looked up): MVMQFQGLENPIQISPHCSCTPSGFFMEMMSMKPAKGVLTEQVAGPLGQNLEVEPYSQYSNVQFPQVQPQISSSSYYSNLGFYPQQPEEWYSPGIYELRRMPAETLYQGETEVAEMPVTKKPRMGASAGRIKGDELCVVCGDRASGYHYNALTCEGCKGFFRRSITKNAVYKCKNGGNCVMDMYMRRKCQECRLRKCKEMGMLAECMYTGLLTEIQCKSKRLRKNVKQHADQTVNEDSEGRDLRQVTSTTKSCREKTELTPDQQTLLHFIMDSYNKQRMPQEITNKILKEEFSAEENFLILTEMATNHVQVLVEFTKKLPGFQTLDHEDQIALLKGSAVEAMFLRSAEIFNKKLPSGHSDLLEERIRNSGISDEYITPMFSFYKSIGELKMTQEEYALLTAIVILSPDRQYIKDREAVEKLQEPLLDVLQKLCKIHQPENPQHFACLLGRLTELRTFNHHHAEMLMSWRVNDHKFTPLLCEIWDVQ
# How it was run: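 FRET fluorescence after 2 h room-temperature LiveBLAzer loading gives the readout. Prior step: FXR-bla HEK 293T cells, seeded and incubated 5 h, received test compounds plus 50 uM final CDCA for 16 h at 37 °C.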
# [7] = biological target: Bile acid receptor (Homo sapiens) (UniProt Q96RI1); experiment: qHTS assay to identify small molecule agonists of the farnesoid-X-receptor (FXR) signaling pathway (AID 743220; active = well fitted activation curve with a large enough effect in the signal ratio in the repeat runs, not every such curve was filed as active; the % refers to the signal ratio)
# How it was run: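 FXR-UAS-bla HEK 293T cells carrying a UAS-driven beta-lactamase reporter were plated for 5 h at 37C/5% CO2, then exposed to DMSO-dissolved Tox21 10K compounds for 16 h at 37C. A LiveBLAzer B/G FRET substrate was loaded for 2 h at room temperature before fluorescence reading.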
# [8] = qHTS assay to identify small molecule antagonists of the peroxisome proliferator-activated receptor delta (PPARd) signaling pathway - cell viability counter screen (AID 743213); also: nearly all actives have a fitted effect of over 50% in size
# How it was run: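 PPARd-bla HEK293H cells (3000/well) got compound plus 300 nM L165041 agonist for 17 h at 37 C. Viability in the same wells came from CellTiter-Glo luminescence after 30 min at room temperature.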
# [9] = biological target: Vitamin D3 receptor (Homo sapiens) (UniProt P11473); experiment: qHTS assay to identify small molecule antagonists of the vitamin D receptor (VDR) signaling pathway (AID 743223; active = well fitted inhibition curve with a large enough effect in the signal ratio in the repeat runs, not every such curve was filed as active; the % refers to the signal ratio)
# How it was run: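 Cells carrying a VDR-driven beta-lactamase reporter (VDR-bla) were co-treated with compound and 3 nM final 1alpha,25-dihydroxyvitamin D3 for 16 h at 37C; reporter activity was measured as FRET substrate fluorescence after 2 h at room temperature.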
# [10] = biological target: Peroxisome proliferator-activated receptor delta (Homo sapiens) (UniProt Q03181); experiment: qHTS assay to identify small molecule agonists of the peroxisome proliferator-activated receptor delta (PPARd) signaling pathway (AID 743212; calls by dose curve;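 also: HEK293H cells with PPARd UAS beta-lactamase reporter GeneBLAzer system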)
# How it was run: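 Beta-lactamase reporter read by fluorescence (LiveBLAzer B/G FRET, 2 h, room temperature). Test agents, in DMSO, incubated at 37 C with PPARd-bla HEK293H cells.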
smiles,measurement,setting,value
C1=CCC=C1,Potency,[1],inactive
same,Potency,[2],inactive
same,Potency,[3],inactive
same,Potency,[4],inactive
CC(=O)[O-].CC(=O)[O-].O.O.O.[Pb+2],Potency,[1],inactive
same,Potency,[2],inactive
same,Potency,[3],inactive
Nc1ccc(Cl)cc1C(=O)c1ccccc1F,Potency,[1],inactive
same,Potency,[5],inactive
same,Potency,[6],inactive
same,Potency,[7],inactive
same,Potency,[3],inactive
O=C(NC(=O)c1c(F)cccc1F)Nc1ccc(Oc2ccc(C(F)(F)F)cc2Cl)cc1F,Potency,[1],inactive
same,Potency,[5],inactive
same,Potency,[6],inactive
same,Potency,[7],inactive
same,Potency,[3],inactive
CCN(CC)C(=O)N[C@@H]1C=C2c3cccc4[nH]cc(c34)C[C@@H]2N(C)C1,Potency,[1],inactive
same,Potency,[8],inactive
same,Potency,[7],inactive
same,Potency,[3],inactive
same,Potency,[4],inactive
CC(C)Br,Potency,[1],inactive
same,Potency,[6],inactive
same,Potency,[2],inactive
same,Potency,[7],inactive
same,Potency,[3],inactive
same,Potency,[4],inactive
same,Potency,[9],inactive
CN1CCc2cc3c(cc2C1O)OCO3 (stereo not drawn),Potency,[1],inactive
same,Potency,[2],inactive
same,Potency,[3],inactive
CCOP(=O)(OCC)Oc1nc(Cl)c(Cl)cc1Cl,Potency,[1],38.7 µM (active)
same,Potency,[5],12.2 µM (active)
same,Potency,[4],inactive
Brc1ccc(Oc2ccc(Br)cc2Br)c(Br)c1,Potency,[1],43.7 µM (active)
same,Potency,[8],inactive
same,Potency,[7],inactive
same,Potency,[3],inactive
same,Potency,[4],inactive
CC(Cc1ccccc1)N(C)Cc1ccco1 (stereo not drawn),Potency,[1],inactive
same,Potency,[6],inactive
same,Potency,[2],inactive
same,Potency,[7],inactive
same,Potency,[3],inactive
same,Potency,[4],inactive
same,Potency,[9],inactive
C=CC(=C)C,Potency,[1],inactive
same,Potency,[5],inactive
same,Potency,[6],inactive
same,Potency,[2],inactive
same,Potency,[7],inactive
same,Potency,[3],inactive
same,Potency,[4],inactive
same,Potency,[9],inactive
CC(C)[C@@H](Nc1ccc(C(F)(F)F)cc1Cl)C(=O)OC(C#N)c1cccc(Oc2ccccc2)c1 (stereo partly drawn),Potency,[1],inactive
same,Potency,[2],inactive
same,Potency,[7],inactive
same,Potency,[3],inactive
same,Potency,[4],inactive
Nc1ccccc1-c1ccccc1,Potency,[1],inactive
same,Potency,[8],inactive
same,Potency,[3],inactive
same,Potency,[4],inactive
C[C@]12C/C(=C/O)C(=O)C[C@@H]1CC[C@@H]1[C@@H]2CC[C@@]2(C)[C@H]1CC[C@]2(C)O,Potency,[1],49.4 µM (active)
same,Potency,[8],inactive
same,Potency,[3],inactive
same,Potency,[9],inactive
C[C@H]1[C@H](c2ccc(Cl)cc2)SC(=O)N1C(=O)NC1CCCCC1,Potency,[1],inactive
same,Potency,[2],inactive
same,Potency,[3],inactive
same,Potency,[4],inactive
O=S(=O)(NS(=O)(=O)C(F)(F)F)C(F)(F)F,Potency,[1],inactive
same,Potency,[2],inactive
same,Potency,[3],inactive
Cc1ccc([N+](=O)[O-])[c]2c1[O][Hg]2,Potency,[1],1.88 µM (active)
same,Potency,[2],2.37 µM (active)
same,Potency,[3],1.19 µM (active)
O=C(CCCCl)c1ccc(F)cc1,Potency,[1],inactive
same,Potency,[2],inactive
same,Potency,[3],inactive
[O]=[Cr](=[O])([OH])[O][Cr](=[O])(=[O])[OH],Potency,[1],22.1 µM (active) and 27.5 µM (active)
same,Potency,[2],27.5 µM (active)
same,Potency,[3],19.7 µM (active) and 24.5 µM (active)
same,Potency,[4],inactive
Oc1cc(Cl)c(Cl)c(Cl)c1Cl,Potency,[2],47.8 µM (active)
same,Potency,[7],inactive
same,Potency,[3],inactive
CSC(=O)c1c(C(F)F)nc(C(F)(F)F)c(C(=O)SC)c1CC(C)C,Potency,[10],inactive
same,Potency,[5],inactive
same,Potency,[2],inactive
same,Potency,[3],inactive
COc1ccc2[nH]cc(CCN(C(C)C)C(C)C)c2c1,Potency,[10],inactive
same,Potency,[8],inactive
same,Potency,[4],inactive
same,Potency,[9],inactive
c1ccc(Nc2ccc(Nc3ccccc3)cc2)cc1,Potency,[8],inactive
same,Potency,[7],inactive
same,Potency,[3],inactive
same,Potency,[4],inactive
same,Potency,[9],inactive
CC[C@]1(O)CC[C@H]2[C@@H]3CCC4=CCCC[C@@H]4[C@H]3CC[C@@]21C,Potency,[10],inactive
same,Potency,[8],inactive
same,Potency,[5],inactive
same,Potency,[2],inactive
same,Potency,[7],inactive
same,Potency,[3],inactive
same,Potency,[4],inactive
CCCN,Potency,[1],inactive
same,Potency,[3],inactive
c1ccc2nc(N3CCNCC3)ccc2c1,Potency,[9],inactive
O=C1C[C@@H]2OCC=C3CN4CC[C@]56c7ccccc7N1[C@H]5[C@H]2[C@H]3C[C@H]46,Potency,[1],inactive
same,Potency,[3],inactive
